Where “and” joins values, the source holds several entries; their conditions need not be identical. Equal values may be shown once. The panel holds about 83,000 compounds, 20% with a hit somewhere; the sample as a whole holds those more often.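 The endpoint reported here, percent growth, reads 100 for growth as untreated, 0 for no net growth and -100 for all cells dead.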 Calls of active or inactive are those of the source. Rule for the calls: active = growth percent below 10; inactive = the rest.
Key:
Experiment in all cases: NCI-60 one-dose screen, 48 h (100 = growth as untreated, 0 = no growth, -100 = all killed)
[1] = system: DU-145 prostate
[2] = system: K-562 leukemia
[3] = system: MALME-3M melanoma
[4] = system: MDA-MB-231 breast
[5] = system: RXF 393 renal
[6] = system: SF-268 CNS
[7] = system: SF-295 CNS
[8] = system: SF-539 CNS
[9] = system: UACC-257 melanoma
[10] = system: M14 melanoma
[11] = system: HCT-15 colon
[12] = system: HT29 colon
[13] = system: SNB-75 CNS
[14] = system: U251 CNS
[15] = system: PC-3 prostate
[16] = system: SK-MEL-5 melanoma
[17] = system: UACC-62 melanoma
[18] = system: LOX IMVI melanoma
[19] = system: SK-MEL-28 melanoma
[20] = system: SNB-19 CNS

`O=C(O)c1sccc1O` was tested, and the growth ([1]; 10 µM) was 83.1% (inactive), the growth ([1]; 100 µM) was 40.3% (inactive) and the growth ([2]; 10 µM) was 60.5% (inactive). The growth ([2]; 100 µM) was 5.69% (active), the growth ([3]; 10 µM) was 103% (inactive) and the growth ([3]; 100 µM) was 78.8% (inactive). For the same molecule, the growth ([4]; 10 µM) was 40.8% (inactive), the growth ([4]; 100 µM) was 27.7% (inactive) and the growth ([5]; 10 µM) was 84.6% (inactive). For the same molecule, the growth ([5]; 100 µM) was 52.1% (inactive), the growth ([6]; 10 µM) was 71.6% (inactive) and the growth ([6]; 100 µM) was 26% (inactive). For the same molecule, the growth ([7]; 10 µM) was 76.6% (inactive), the growth ([7]; 100 µM) was 31.2% (inactive) and the growth ([8]; 10 µM) was 85.4% (inactive). The growth ([8]; 100 µM) was 23.5% (inactive), the growth ([9]; 10 µM) was 85.3% (inactive) and the growth ([9]; 100 µM) was 51.5% (inactive). For the same molecule, the growth ([10]; 10 µM) was 85.5% (inactive), the growth ([10]; 100 µM) was 7.02% (active) and the growth ([11]; 10 µM) was 81% (inactive). The growth ([11]; 100 µM) was 31.5% (inactive), the growth ([12]; 10 µM) was 105% (inactive) and the growth ([12]; 100 µM) was 30.2% (inactive). The growth ([13]; 10 µM) was 84.6% (inactive), the growth ([13]; 100 µM) was 28.5% (inactive) and the growth ([14]; 10 µM) was 76.6% (inactive). The growth ([14]; 100 µM) was 15.9% (inactive), the growth ([15]; 10 µM) was 49.3% (inactive) and the growth ([15]; 100 µM) was 23% (inactive). The growth ([16]; 10 µM) was 78.6% (inactive), the growth ([16]; 100 µM) was 7.35% (active) and the growth ([17]; 10 µM) was 56.5% (inactive). For the same molecule, the growth ([17]; 100 µM) was 0.233% (active), the growth ([18]; 10 µM) was 80.3% (inactive) and the growth ([18]; 100 µM) was 2.04% (active). For the same molecule, the growth ([19]; 10 µM) was 101% (inactive) and the growth ([19]; 100 µM) was 28.3% (inactive).

In the case of `CC(C)(C)c1cc(NC(=O)Cc2ccc(-c3cnc4cc(-c5cnn(CCN6CCOCC6)c5)ccc4n3)cc2)no1`, the growth ([1]; 10 µM) is reported as 23.7% (inactive), the growth ([1]; 30 µM) is reported as 19.8% (inactive) and the growth ([2]; 10 µM) is reported as 2.41% (active). The growth ([2]; 30 µM) was -1.34% (active), the growth ([3]; 10 µM) was -5.96% (active) and the growth ([3]; 30 µM) was -9.19% (active). For the same molecule, the growth ([4]; 10 µM) was 9.54% (active), the growth ([4]; 30 µM) was 14.9% (inactive) and the growth ([5]; 10 µM unless noted) was -20.5% (active). For the same molecule, the growth ([6]; 10 µM) was 19.9% (inactive), the growth ([6]; 30 µM) was 24.7% (inactive) and the growth ([7]; 10 µM) was 21.4% (inactive). The growth ([7]; 30 µM) was 15.4% (inactive), the growth ([8]; 10 µM) was -5.64% (active) and the growth ([8]; 30 µM) was -9.45% (active). For the same molecule, the growth ([9]; 10 µM) was 27.1% (inactive), the growth ([9]; 30 µM) was 31% (inactive) and the growth ([10]; 10 µM unless noted) was 15% (inactive). For the same molecule, the growth ([11]; 10 µM) was 9.24% (active), the growth ([11]; 30 µM) was 7.76% (active) and the growth ([13]; 10 µM) was -0.488% (active). For the same molecule, the growth ([13]; 30 µM) was -1.06% (active), the growth ([20]; 10 µM) was 42.4% (inactive) and the growth ([20]; 30 µM) was 44% (inactive). For the same molecule, the growth ([14]; 10 µM) was 22.1% (inactive), the growth ([14]; 30 µM) was 33.4% (inactive) and the growth ([15]; 10 µM) was 24.7% (inactive). The growth ([15]; 30 µM) was 23.9% (inactive), the growth ([16]; 10 µM unless noted) was 9.52% (active) and the growth ([17]; 10 µM) was 16.3% (inactive). The growth ([17]; 30 µM) was 19.6% (inactive), the growth ([18]; 10 µM) was 17.7% (inactive) and the growth ([18]; 30 µM) was 8.41% (active). The growth ([19]; 10 µM) was 29.4% (inactive) and the growth ([19]; 30 µM) was 30.3% (inactive).

In the case of `COc1cc(Nc2nc3ccccc3nc2NS(=O)(=O)c2ccc(NC(=O)c3ccc(C)c(OC)c3)cc2)cc(OC)c1`, the growth ([1]; 10 µM unless noted) is reported as 63.2% (inactive) and 12.9% (inactive), the growth ([2]; 10 µM unless noted) is reported as 63% (inactive) and 29.3% (inactive) and the growth ([3]; 10 µM unless noted) is reported as 30.7% (inactive) and -18.6% (active). The growth ([4]; 10 µM unless noted) was 77.2% (inactive) and 13.5% (inactive), the growth ([5]; 10 µM unless noted) was 75.1% (inactive) and -38.8% (active) and the growth ([6]; 10 µM unless noted) was 54.8% (inactive) and 18.2% (inactive). The growth ([7]; 10 µM unless noted) was 41.7% (inactive) and -32.8% (active), the growth ([8]; 10 µM unless noted) was 62.7% (inactive) and -35.7% (active) and the growth ([9]; 10 µM unless noted) was 74.7% (inactive) and -18.8% (active). For the same molecule, the growth ([10]; 10 µM unless noted) was 64.1% (inactive) and 8.75% (active), the growth ([11]; 10 µM unless noted) was 60.3% (inactive) and 13.4% (inactive) and the growth ([12]; 10 µM unless noted) was 53.7% (inactive) and 5.41% (active). The growth ([13]; 10 µM unless noted) was 32% (inactive) and -34.7% (active), the growth ([20]; 10 µM unless noted) was 68.2% (inactive) and 39.1% (inactive) and the growth ([14]; 10 µM unless noted) was 55.4% (inactive) and 21.5% (inactive). For the same molecule, the growth ([15]; 10 µM unless noted) was 21.5% (inactive) and 11.1% (inactive), the growth ([16]; 10 µM unless noted) was 85.3% (inactive) and -25.7% (active) and the growth ([17]; 10 µM unless noted) was 56.4% (inactive) and -32.5% (active). For the same molecule, the growth ([18]; 10 µM unless noted) was 52.7% (inactive) and 2.52% (active) and the growth ([19]; 10 µM unless noted) was 63.8% (inactive) and -17.5% (active).

`Nc1nc(SC/C=C/CCl)c2[nH]cnc2n1` was tested, and the growth ([1]; 10 µM unless noted) was 110% (inactive), the growth ([2]; 10 µM unless noted) was 103% (inactive) and 90.7% (inactive) and the growth ([3]; 10 µM unless noted) was 114% (inactive) and 92.3% (inactive). The growth ([4]; 10 µM unless noted) was 112% (inactive) and 102% (inactive), the growth ([5]; 10 µM unless noted) was 112% (inactive) and 133% (inactive) and the growth ([6]; 10 µM unless noted) was 104% (inactive) and 107% (inactive). The growth ([7]; 10 µM unless noted) was 97.2% (inactive) and 112% (inactive), the growth ([8]; 10 µM unless noted) was 114% (inactive) and 97.5% (inactive) and the growth ([9]; 10 µM unless noted) was 94.7% (inactive) and 102% (inactive). For the same molecule, the growth ([10]; 10 µM unless noted) was 107% (inactive) and 98.9% (inactive), the growth ([11]; 10 µM unless noted) was 104% (inactive) and 94.2% (inactive) and the growth ([12]; 10 µM unless noted) was 108% (inactive) and 95.5% (inactive). The growth ([13]; 10 µM unless noted) was 108% (inactive) and 101% (inactive), the growth ([20]; 10 µM unless noted) was 107% (inactive) and 102% (inactive) and the growth ([14]; 10 µM unless noted) was 99.1% (inactive) and 98.1% (inactive). For the same molecule, the growth ([15]; 10 µM unless noted) was 99.6% (inactive) and 93.6% (inactive), the growth ([16]; 10 µM unless noted) was 103% (inactive) and 114% (inactive) and the growth ([17]; 10 µM unless noted) was 104% (inactive) and 105% (inactive). The growth ([18]; 10 µM unless noted) was 103% (inactive) and the growth ([19]; 10 µM unless noted) was 115% (inactive) and 112% (inactive).

For `CN(C)CCCN1c2ccccc2Sc2ccc(Cl)cc21`, the growth ([1]; 10 µM unless noted) was 101% (inactive) and 113% (inactive) and 111% (inactive), the growth ([2]; 10 µM unless noted) was 51.6% (inactive) and 120% (inactive) and 58.2% (inactive) and the growth ([3]; 10 µM unless noted) was 90.2% (inactive) and 111% (inactive) and 76.7% (inactive). The growth ([4]; 10 µM unless noted) was 67.7% (inactive) and 108% (inactive) and 72.3% (inactive), the growth ([5]; 10 µM unless noted) was 52% (inactive) and 84.6% (inactive) and 82% (inactive) and the growth ([6]; 10 µM unless noted) was 83% (inactive) and 104% (inactive) and 83.6% (inactive). For the same molecule, the growth ([7]; 10 µM unless noted) was 95.3% (inactive) and 160% (inactive) and 81% (inactive), the growth ([8]; 10 µM unless noted) was 90.5% (inactive) and 98.8% (inactive) and 88.8% (inactive) and the growth ([9]; 10 µM unless noted) was 78% (inactive) and 106% (inactive) and 115% (inactive). For the same molecule, the growth ([10]; 10 µM unless noted) was 31% (inactive) and 102% (inactive) and 81% (inactive), the growth ([11]; 10 µM unless noted) was 73.4% (inactive) and 109% (inactive) and 88.5% (inactive) and the growth ([12]; 10 µM unless noted) was 27.4% (inactive) and 120% (inactive) and 62.9% (inactive). For the same molecule, the growth ([13]; 10 µM unless noted) was 48.3% (inactive) and 106% (inactive) and 58.8% (inactive), the growth ([20]; 10 µM unless noted) was 98.2% (inactive) and 92.4% (inactive) and 94.5% (inactive) and the growth ([14]; 10 µM unless noted) was 78.1% (inactive) and 106% (inactive) and 93.4% (inactive). For the same molecule, the growth ([15]; 10 µM unless noted) was 67.3% (inactive) and 103% (inactive) and 80.3% (inactive), the growth ([16]; 10 µM unless noted) was 3.06% (active) and 102% (inactive) and 79% (inactive) and the growth ([17]; 10 µM unless noted) was 75.3% (inactive) and 89.8% (inactive) and 88.9% (inactive). For the same molecule, the growth ([18]; 10 µM unless noted) was 78.3% (inactive) and 113% (inactive) and 100% (inactive) and the growth ([19]; 10 µM unless noted) was 83.6% (inactive) and 108% (inactive) and 98.8% (inactive).

In the case of `COc1ccc2c(=O)cc(-c3ccccc3)[nH]c2c1`, the growth ([1]; 10 µM unless noted) is reported as 15% (inactive) and 19.1% (inactive), the growth ([2]; 10 µM unless noted) is reported as 9.54% (active) and -12.9% (active) and the growth ([3]; 10 µM unless noted) is reported as 40.7% (inactive) and 47.9% (inactive). For the same molecule, the growth ([4]; 10 µM unless noted) was 29.9% (inactive) and 29.1% (inactive), the growth ([5]; 10 µM unless noted) was 7.41% (active) and the growth ([6]; 10 µM unless noted) was 45.3% (inactive) and 43.1% (inactive). For the same molecule, the growth ([7]; 10 µM unless noted) was -8.08% (active) and 2.52% (active), the growth ([8]; 10 µM unless noted) was -5.99% (active) and -23.9% (active) and the growth ([9]; 10 µM unless noted) was 65.2% (inactive) and 30.5% (inactive). For the same molecule, the growth ([10]; 10 µM unless noted) was 4.76% (active) and 0.39% (active), the growth ([11]; 10 µM unless noted) was 22.6% (inactive) and 19.2% (inactive) and the growth ([12]; 10 µM unless noted) was -3.3% (active) and 5.55% (active). For the same molecule, the growth ([13]; 10 µM unless noted) was 13.8% (inactive) and 9.61% (active), the growth ([20]; 10 µM unless noted) was 29.6% (inactive) and 27% (inactive) and the growth ([14]; 10 µM unless noted) was 12.2% (inactive) and 15.6% (inactive). For the same molecule, the growth ([15]; 10 µM unless noted) was 18.5% (inactive) and 19.4% (inactive), the growth ([16]; 10 µM unless noted) was 21.5% (inactive) and 12.7% (inactive) and the growth ([17]; 10 µM unless noted) was 38.4% (inactive) and 20% (inactive). For the same molecule, the growth ([18]; 10 µM unless noted) was 48.3% (inactive) and 49% (inactive) and the growth ([19]; 10 µM unless noted) was 39.3% (inactive) and 70.8% (inactive).

Source: PubChem BioAssay (NCI)
